Screens as filed in PubChem.
Rows were chosen to be rich in hits. Some 19% of all compounds tested hit in one or more screens of this group.
VP16 counter – VP16 counterscreen qHTS for inhibitors of ROR gamma transcriptional activity. 3.5% of 310,000 active. Drosophila S2 Gal4-VP16 UAS-luciferase, luminescence, 20 h. AID 2546, 2010. Potency, µM (series often up to 53.6 µM), without a hit: at the highest dose activity, negative = inhibition, most hits filed as inhibitors;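 also: Gal4-VP16 expression switched on by copper sulfate through the metallothionein promoter; nearly all actives have a fitted effect of over 50% in size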
TDP1 cell noCPT – qHTS for Inhibitors of human tyrosyl-DNA phosphodiesterase 1 (TDP1): qHTS in cells in absence of CPT. Potency, µM (titrated, usually from 46.2 µM), inactives show at the highest dose activity change, negative = growth inhibition, actives largely listed as inhibitors. DT40 Tdp1-/- hTDP1 cells, no CPT, ATP luminescence, 48 h. 15% of 420,000 active. AID 686978, 2013; also: nearly all actives have a fitted effect of over 55% in size
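Stably hTDP1-transfected Tdp1-null chicken DT40 cells were treated with library compounds minus camptothecin and grown for at least 48 hr at 37 °C, after which cellular ATP was quantified by luminescence.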
RORg inh – qHTS for inhibitors of ROR gamma transcriptional activity; Potency, µM (highest dose often 53.6 µM), for inactives: top-dose activity change, negative = inhibition, actives largely listed as inhibitors; 5.4% of 310,000 active; AID 2551, 2010; Nuclear receptor ROR-gamma (Mus musculus), P51450; Drosophila S2 Gal4-RORgamma UAS-luciferase reporter, 20 h; also: nearly all actives have a fitted effect of over 60% in size
Target sequence (P51450 whole entry, looked up, the tested form may be a part): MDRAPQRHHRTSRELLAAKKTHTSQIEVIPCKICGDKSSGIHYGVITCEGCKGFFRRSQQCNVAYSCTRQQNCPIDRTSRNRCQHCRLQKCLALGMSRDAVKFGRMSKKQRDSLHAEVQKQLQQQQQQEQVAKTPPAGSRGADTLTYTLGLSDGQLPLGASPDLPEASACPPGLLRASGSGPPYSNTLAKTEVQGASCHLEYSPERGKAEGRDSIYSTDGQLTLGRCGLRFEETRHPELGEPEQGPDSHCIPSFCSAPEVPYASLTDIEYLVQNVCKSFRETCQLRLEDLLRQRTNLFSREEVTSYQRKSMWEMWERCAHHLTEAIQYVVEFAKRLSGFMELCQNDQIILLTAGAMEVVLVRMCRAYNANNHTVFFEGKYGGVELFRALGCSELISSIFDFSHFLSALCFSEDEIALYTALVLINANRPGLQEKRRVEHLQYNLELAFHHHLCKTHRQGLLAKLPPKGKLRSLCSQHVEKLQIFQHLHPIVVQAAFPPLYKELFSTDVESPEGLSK
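Drosophila S2 cells stably expressing Gal4-DBD/mouse RORγ fusion under metallothionein promoter plus UAS-luciferase; compound 1 h, then 700 uM CuSO4 induction for 20 h at ambient temperature; inhibition read as reduced luminescence.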
DT40 TDP1 CPT – qHTS for Inhibitors of human tyrosyl-DNA phosphodiesterase 1 (TDP1): qHTS in cells in presence of CPT. chicken DT40 Tdp1-/-;hTDP1 cells + 20 nM CPT, ATP luminescence, 48 h. Potency, µM (titrated, usually from 46.2 µM), without a hit: at the highest dose activity change, negative = growth inhibition, actives largely listed as inhibitors. 12% of 420,000 active; also: nearly all actives have a fitted effect of over 55% in size
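Chicken DT40 Tdp1-/- cells stably complemented with human TDP1 were seeded at 400 cells/well in medium containing 20 nM camptothecin, exposed to pin-transferred compounds, and grown at 37 °C for at least 48 hr. Viability was read as ATP luminescence.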
TDP1 inh – qHTS Assay for Inhibitors of Tyrosyl-DNA Phosphodiesterase (TDP1). recombinant TDP1, AlphaScreen DNA substrate cleavage. Tyrosyl-DNA phosphodiesterase 1 (Homo sapiens), Q9NUW8. 0.28% of 350,000 active. Potency, µM (series often up to 130 µM), for inactives: at the top dose activity change, negative = inhibition, actives largely listed as inhibitors; also: nearly all actives have a fitted effect of over 40% in size
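Recombinant E. coli-expressed Tdp1 (1 nM) preincubated with compound 15 min at RT, then 5'-biotin/3'-phosphotyrosine-FITC DNA substrate (15 nM) added for 5 min. AlphaScreen beads (10 ug/ml) added, 10 min RT; tyrosine-FITC cleavage read as signal loss.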
An asterisk follows results filed as active; ? = inconclusive; · = no result given; ! = not confirmed by another sample. Calls follow the shape of the dose curve; as a rule, active = well fitted curve in the direction sought with a large enough effect; inconclusive = small, poorly fitted or top-dose-only effect, or another doubt; inactive = no such curve, though single readings can be large; an effect the other way counts as inactive or inconclusive. % is scaled to controls: 0 for no effect and ±100 for the full control effect; potency is read from the fitted curve at half-maximal effect.

SMILES	VP16 counter	TDP1 cell noCPT	RORg inh	DT40 TDP1 CPT	TDP1 inh
COc1ccc(Cl)cc1Nc1nc(-c2sc(NC(=O)c3ccco3)nc2C)cs1	-8%	?	-29%	?	6%
COc1cccc(/C=N/NC(=O)Cn2nc([N+](=O)[O-])cc2C)c1	-8%	-19%	29%	16%	4%
O=C1CS(=O)(=O)C2(C(=O)N(Cc3ccccc3)c3ccccc32)N1c1ccc(F)c(Cl)c1 (configuration not stated)	·	?	·	-29%	4%
CCOc1ccc(CCNC(=O)c2cc3c(=O)n(C)c4ccccc4c3n2C)cc1OCC	·	12µM*	·	23µM*	0%
CC(=O)N1C2(C=CC1(C)C(=O)NCc1ccccn1)CCCCC2 (configuration not stated)	?	·	11µM*	·	7%
COc1cccc(-c2cc(NC=O)c3ncc(-c4ccc(C(C)=O)cc4)n3c2)c1	·	2.3µM*	·	3.7µM*	·
CCOc1ccc(-c2cc(CCCC(=O)NCCCOC)no2)cc1	?	-26%	?	-12%	3%
O=S1(=O)CCO[C@H]2Cc3ccccc3[C@H]2N1Cc1cccc(F)c1	-6%	-4%	6%	21µM*!	·
CCN(CC)c1ccc(C2C(C(=O)OC(C)C)C(=O)CC(C)(O)C2C(=O)OC(C)C)cc1 (configuration not stated)	11%	13µM*	-1%	15µM*	-7%
Nc1ccc(N=Nc2ccccc2)c2ccccc12	-2%	3%	-2%	32%	11%
CC(C)c1ccc(NC(=S)N2CCN(S(=O)(=O)c3ccccc3)CC2)cc1	?	-6%	11µM*	-9%	6%
CCc1ccc2[nH]c(=O)c(CN(CCN(CC)CC)C(=O)NC3CCCCC3)cc2c1	1%	26µM*	21%	15µM*	10%
COc1cccc(CNC(=O)CN2C(=O)COc3ccc(S(=O)(=O)N4CCCCCC4)cc32)c1	0%	?	-1%	?	3%
NC1=NC2(CCCC2)N=C(Nc2ccccc2)N1	0%	-2%	0%	4%	-3%
O=C(O)C/C(=C\c1ccc(N2CCOCC2)c([N+](=O)[O-])c1)c1nc2ccccc2s1	4%	20%	31%	-4%	3%
O=C(COc1ccccc1[N+](=O)[O-])N/N=C/c1ccc(O)c([N+](=O)[O-])c1	-13%	-15%	41%	?	9%
CN(C)/C=N/c1ncn(-c2ncc(C(F)(F)F)cc2Cl)n1	-15%	-5%	-35%	25%	5%
COc1cccc(-c2nc(-c3cccs3)no2)c1	?	1%	13µM*	4%	·
S=c1[nH]nc(-c2cc(-c3ccco3)[nH]n2)n1-c1cccc2ccccc12	-2%	?	24%	-7%	8%
O=C(Nc1ccc(Br)cc1)c1cc(-c2cccs2)on1	19%	-17%	4%	-11%	1%
CC(C)c1nn2c(=O)cc(COC(=O)c3ccccc3NC(=O)c3cccs3)nc2s1	·	7.3µM*	·	7.3µM*	-1%
COc1ccc(CN2C(=O)C(CC(C)C)Nc3ncnc(N4CCN(c5ccccn5)CC4)c32)cc1 (configuration not stated)	·	?	·	?	5%
COc1cc(-c2c(C#N)c(N)nc3c2CCCC3)ccc1O	-4%	16µM*	-17%	15µM*	4%
O=C(COc1ccccc1Cl)Nc1cccc(S(=O)(=O)N2CCCC2)c1	·	21µM*	·	16µM*	1%
